Counter-ions that a name gives are not always drawn.
test system: Danio rerio larvae (5 dpf); experiment: habituation (activity change first vs second 5 min of 1-s interval sound, period 17) minus DMSO control (percentage points); higher = larger habituation measure than DMSO larvae; conditions: 10 µM; exposure time: 3 h pre-incubation + 3 h imaging
Description: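 Wild-type 5 dpf zebrafish larvae (n=48 per drug, 96-well plates, 28.5 °C) were exposed to Tocris FDA-approved library compounds at 10 µM (0.1% DMSO) for 3 h before and 3 h during imaging. Images were taken every 6 s during visual (moving coloured lines) and acoustic stimuli, and larvae were tracked with the DeepLabCut-based Z-LaP Tracker. Each behavioural measure is the treated-group mean minus the DMSO vehicle control mean (n=844), in percentage points. This mapping covers compounds with 4-character plate codes.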

| Compound | habituation |
| --- | --- |
| NC(=O)N1c2ccccc2C=Cc2ccccc21 [Carbamazepine] | 2.97 |
| CC(CCc1ccc(O)cc1)NCCc1ccc(O)c(O)c1 (stereo not given) [Dobutamine hydrochloride] | 3.31 |
| Cc1nc(Nc2ncc(C(=O)Nc3c(C)cccc3Cl)s2)cc(N2CCN(CCO)CC2)n1 [Dasatinib] | -0.804 |
| CC(C)c1nc(N(C)S(C)(=O)=O)nc(-c2ccc(F)cc2)c1/C=C/[C@@H](O)C[C@@H](O)CC(=O)O [Rosuvastatin calcium] | 1.27 |
| Nc1nc(NC2CC2)c2ncn([C@H]3C=C[C@@H](CO)C3)c2n1 [Abacavir hemisulfate] | 3.13 |
| OCCN(CCO)c1nc(N2CCCCC2)c2nc(N(CCO)CCO)nc(N3CCCCC3)c2n1 [Dipyridamole] | 5.96 |
| CN1CCC[C@@H]1CCO[C@](C)(c1ccccc1)c1ccc(Cl)cc1 [Clemastine fumarate] | -6.62 |
| CC(=O)Oc1ccccc1C(=O)O [Aspirin] | -4.51 |
| CCCc1nc2c(C)cc(-c3nc4ccccc4n3C)cc2n1Cc1ccc(-c2ccccc2C(=O)O)cc1 [Telmisartan] | -1.73 |
| COc1ccc([C@@H]2Sc3ccccc3N(CCN(C)C)C(=O)[C@@H]2OC(C)=O)cc1 [Diltiazem hydrochloride] | -0.219 |
| CCCCc1nc(Cl)c(CO)n1Cc1ccc(-c2ccccc2-c2nnn[nH]2)cc1 [Losartan potassium] | 1.01 |
| CC(C)N(CCCCOCC(=O)NS(C)(=O)=O)c1cnc(-c2ccccc2)c(-c2ccccc2)n1 [Selexipag] | -0.762 |
| CS(=O)(=O)CCNCc1ccc(-c2ccc3ncnc(Nc4ccc(OCc5cccc(F)c5)c(Cl)c4)c3c2)o1 [Lapatinib] | -1.33 |
| CCCCCOC(=O)Nc1nc(=O)n([C@@H]2O[C@H](C)[C@@H](O)[C@H]2O)cc1F [Capecitabine] | -3.27 |
| O=C(O)c1cc(/N=N/c2ccc(S(=O)(=O)Nc3ccccn3)cc2)ccc1O [Sulfasalazine] | 1.27 |
| CCC(C)(C)C(=O)O[C@H]1C[C@@H](C)C=C2C=C[C@H](C)[C@H](CC[C@@H]3C[C@@H](O)CC(=O)O3)[C@H]21 [Simvastatin] | -1.02 |
| CN(C)CCc1c[nH]c2ccc(Cn3cncn3)cc12 [Rizatriptan benzoate] | -1.58 |
| CCCc1nc(C(C)(C)O)c(C(=O)O)n1Cc1ccc(-c2ccccc2-c2nnn[nH]2)cc1 [Olmesartan] | 2.6 |
| CCOc1nc2cccc(C(=O)O)c2n1Cc1ccc(-c2ccccc2-c2nnn[nH]2)cc1 [Candesartan] | 5.98 |
| COc1ccc(Cl)cc1C(=O)NCCc1ccc(S(=O)(=O)NC(=O)NC2CCCCC2)cc1 [Glibenclamide] | 0.59 |

| Compound | habituation |
| --- | --- |
| CO[C@H]1/C=C/O[C@@]2(C)Oc3c(C)c(O)c4c(O)c(c5c(nc6cc(C)ccn65)c4c3C2=O)NC(=O)/C(C)=C\C=C\[C@H](C)[C@H](O)[C@@H](C)[C@@H](O)[C@@H](C)[C@H](OC(C)=O)[C@@H]1C [Rifaximin] | -3.24 |
| O=C(NCC1CCCCN1)c1cc(OCC(F)(F)F)ccc1OCC(F)(F)F (stereo not given) [Flecainide acetate] | 0.225 |
| COc1cc2nc(N3CCN(C(=O)c4ccco4)CC3)nc(N)c2cc1OC [Prazosin hydrochloride] | 0.443 |
| COc1ccccc1OCCNCC(O)COc1cccc2[nH]c3ccccc3c12 (stereo not given) [Carvedilol] | -0.0437 |
| Nc1nc(F)nc2c1ncn2[C@@H]1O[C@H](CO)[C@@H](O)[C@@H]1O [Fludarabine] | -0.666 |
| Clc1ccc(COC(Cn2ccnc2)c2ccc(Cl)cc2Cl)c(Cl)c1 (stereo not given) [Miconazole nitrate] | -11.4 |
| COc1cc2nc(N3CCN(C(=O)C4COc5ccccc5O4)CC3)nc(N)c2cc1OC (stereo not given) [Doxazosin mesylate] | 0.55 |
| CN1CCN(CCCN2c3ccccc3Sc3ccc(Cl)cc32)CC1 [Prochlorperazine dimaleate] | -8.1 |
| COc1c(C)c2c(c(O)c1C/C=C(\C)CCC(=O)OCCN1CCOCC1)C(=O)OC2 [Mycophenolate mofetil] | 4.4 |
| Clc1ccccc1C(c1ccccc1)(c1ccccc1)n1ccnc1 [Clotrimazole] | -2.1 |
| CN1CCN2c3ncccc3Cc3ccccc3C2C1 (stereo not given) [Mirtazapine] | -1.26 |
| COc1ccc(C[C@@H](C)NC[C@H](O)c2ccc(O)c(NC=O)c2)cc1 [Arformoterol tartrate] | -3.57 |
| CN1CC2c3ccccc3Oc3ccc(Cl)cc3C2C1 (stereo not given) [Asenapine maleate] | -12.6 |
| CCCCNc1cc(C(=O)O)cc(S(N)(=O)=O)c1Oc1ccccc1 [Bumetanide] | -0.555 |
| CC(C)Nc1cccnc1N1CCN(C(=O)c2cc3cc(NS(C)(=O)=O)ccc3[nH]2)CC1 [Delavirdine mesylate] | -5.18 |
| CC(c1cc2ccccc2s1)N(O)C(N)=O (stereo not given) [Zileuton] | 7.74 |
| CCC(=O)O[C@]1(C(=O)SCF)[C@H](C)C[C@H]2[C@@H]3C[C@H](F)C4=CC(=O)C=C[C@]4(C)[C@@]3(F)[C@@H](O)C[C@@]21C [Fluticasone propionate] | 2.72 |
| Nc1nc2[nH]cc(CCc3ccc(C(=O)N[C@@H](CCC(=O)O)C(=O)O)cc3)c2c(=O)[nH]1 [Pemetrexed] | -1.84 |
| C[C@H]1C[C@@H]2[C@H]([C@@H](O)C[C@@]3(C)[C@H]2CC[C@]3(O)C(=O)CO)[C@@]2(C)C=CC(=O)C=C12 [Methylprednisolone] | 0.909 |
| CC(=O)NC[C@H]1CN(c2ccc(N3CCOCC3)c(F)c2)C(=O)O1 [Linezolid] | -3.73 |

Reference: the supplement of paper PMC9950053
